Assay outcomes deposited in PubChem BioAssay by several laboratories.
TWEAK-Fn14 inh = blocks TWEAK-Fn14 interaction in a reporter cell assay | TWEAK-stimulated Fn14 reporter cells, luciferase luminescence, 8 h | inhibition, % at 10 µM | hit rate 2% among 360,000 | AID 1159606; in the data active means inhibition above about 50%
CF NFkB inh = inhibitors of cystic fibrosis induced NF-kB | KKLEB NF-kB-GFP reporter, PAF-induced, GFP fluorescence overnight | inhibition, % at 5 µM | hit rate 0.86% among 360,000 | AID 588850;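 active means at least 50% inhibition at 5 µM, scaled per plate between neutral and stimulator controls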;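 further: PAF is a Pseudomonas aeruginosa culture filtrate used as stimulus; plate controls were PAF-stimulated DMSO wells for no effect and unstimulated DMSO wells for full effect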
hiPSC survival = increases survival of single human iPS cells. survival enhancement, % at 20 µM. hit rate 0.044% among 360,000. hiPSC single-cell survival, ATPlite luminescence; 100% = ROCK inhibitor wells, 0% = DMSO; in the data active means survival enhancement above about 18%;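 further: cells exposed to compounds for 16 hours before the ATP read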
LGR2 antag = Drosophila LGR2 receptor signaling inhibition. hit rate 0.35% among 380,000. inhibition, % at 9.99 µM. HEK293 LGR2, CRE-luciferase, bursicon-stimulated, 4 h. AID 720647;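 active means drop in luminescence signal, shown as inhibition above about 50% in the replicate tests, limit read from the data, passing the limit was not always enough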;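 further: agonist challenge used bursicon conditioned medium at about half maximal strength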
HIF-2a inh = blocks HIF-2a reporter activity | hit rate 0.72% among 360,000 | 786-0 RCC cells HIF-2a reporter, luciferase luminescence, overnight | inhibition, % at 18.8 µM | AID 624352;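 active means inhibition of the luminescence signal of 40% or more relative to plate controls, in a single-dose primary screen at 18.75 µM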
KKLEB cytotox = CF airway cell cytotoxicity counter-screen; KKLEB CF airway cells viability, ATPlite luminescence, overnight; stronger effect = lower value; cells stimulated with P. aeruginosa culture filtrate; activity change (cytotoxicity), % at 5 µM; hit rate 0.36% among 360,000; AID 602141;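 active means corrected activity change at or below -50% at 5 µM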
Mdm2-MdmX confirm = Mdm2/MdmX (human) interaction inhibition, confirmed; hit rate 99% among 740; SaOS-2 split-luciferase Mdm2/MdmX complementation, luminescence; shares compounds with HIF-2a inh; inhibition, % at 8 µM;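 active means mean inhibition of the luminescence signal across two replicates at or above 26 percent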
HIF-2a inh conf = HIF-2a inhibition, single concentration confirmation; shares compounds with HIF-2a inh; 786-0 RCC cells, HIF-2a luciferase reporter luminescence, overnight; inhibition, % at 18.8 µM; hit rate 56% among 1,800;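 active means mean inhibition across four replicates of at least 40 percent at the single tested concentration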
HIF-1a cs = HIF-1a inhibition counter-screen for HIF-2a hits; shares compounds with HIF-2a inh; MiaPaCa-2 HIF-1a luciferase reporter, desferoxamine, overnight; inhibition, % at 18.8 µM; hit rate 72% among 1,800;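 active means mean inhibition of the reporter signal across four replicates at the single tested dose of 50% or more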
An asterisk follows results filed as active; u = inconclusive; x = not tested or not shown. A selection: hits, their analogues and other compounds. The true share with any hit is near 2.3%.

SMILES | TWEAK-Fn14 inh | CF NFkB inh | hiPSC survival | LGR2 antag | HIF-2a inh | KKLEB cytotox | Mdm2-MdmX confirm | HIF-2a inh conf | HIF-1a cs
CCOc1ccc(OCCC(=O)N(CCC2=CCCCC2)c2c(N)n(Cc3ccccc3)c(=O)[nH]c2=O)cc1 | 8 | 0 | 0 | -15 | 18 | 2 | x | x | x
COc1cc(/C=C/C(=O)c2ccc(C)c([N+](=O)[O-])c2)cc(OC)c1O | 69* | 43 | -2 | 8 | 47* | -39 | x | 21 | 36
COc1cccc(-n2c(SCC(=O)Nc3cc(C)on3)nc3c([nH]c4ccccc43)c2=O)c1 | -11 | 8 | 0 | -14 | 39* | -11 | x | 1 | 22
C[C@@H]1CCCCO[C@@H](CN(C)C(=O)c2ccccc2)[C@H](C)CN([C@@H](C)CO)C(=O)c2cc(NS(=O)(=O)c3ccc(F)cc3)ccc2O1 | x | x | x | 4 | x | x | x | x | x
O=C(C#Cc1ccccc1)Nc1ccc(F)cc1 | 15 | -8 | 0 | -31 | -148 | 4 | x | x | x
C=CCn1c(Sc2ncc([N+](=O)[O-])s2)n[nH]c1=O | 0 | 14 | -1 | 6 | 93* | 17 | 103* | x | x
CC(=O)N1[C@H](CO)[C@@H](c2ccccc2)C12CN(C(=O)c1ccccn1)C2 | x | x | x | 2 | x | x | x | x | x
CC(C)CC(=O)/C(=C/c1ccc(N(C)C)cc1)n1cncn1 | 17 | -7 | 0 | -1 | -1 | 4 | x | x | x
COc1cc(OC)cc(-c2cc3nc(C)c(CCC(=O)NCc4ccccc4)c(C)n3n2)c1 | 66* | 3 | 0 | -12 | 69* | 2 | x | 79* | 87*
Cc1nnsc1S(=O)c1ccc(Cl)cc1 (stereo not drawn) | 9 | -9 | 0 | 1 | 9 | 3 | x | x | x
Cc1nn(-c2ccc(F)cc2)c2sc(C(=O)OCC(=O)N3CCC(C)CC3)cc12 | -15 | -23 | -2 | x | 13 | -3 | x | x | x
CN(C)CCCNc1cc(C(C)(C)C)nc2c(-c3ccc(Cl)cc3)cnn12 | -48 | 38 | -1 | -25 | -42 | -19 | 102* | x | x
CCN(CC(=O)Nc1ccc(NC(C)=O)cc1)C(=O)C1(c2ccc(Cl)cc2)CCC1 | 3 | -54 | 3 | 9 | 51* | 12 | x | 32 | 1
Cc1cc2[nH]c3c4ccccc4nc(C)c3c2cc1C | -72 | -50 | -1 | -8 | 92* | -68* | x | -4 | 105*
CC1=CC2C(C(O)CC3(C)C2CC(C)C32OCOC23COCO3)C2(C)C/C(=C\O)C(=O)C=C12 (stereo not drawn) | 109* | 96* | -2 | 80* | 95* | -95* | x | 53* | 108*
COc1ccc(CC(=O)N2CCOCC2)cc1OC | 12 | 6 | -3 | x | 6 | -12 | x | x | x
CCOC(=O)c1nnc(-c2cccs2)nc1Oc1ccc(Cl)cc1 | 4 | -6 | 0 | x | 42* | 0 | x | 24 | 17
C=CCC(Nc1ccccc1)C12C=CC(O1)C(C(=O)OC)=C2C(=O)OC (stereo not drawn) | 27 | 38 | -9 | 3 | 92* | -24 | x | 94* | 98*
Cc1nc(SCCC(=O)O)c2cc(-c3ccccc3)sc2n1 | 49 | 13 | -1 | 23 | 85* | -7 | x | 91* | 50
CO[C@@H]1CN(C)C(=O)c2cc(NC(=O)NC(C)C)ccc2OC[C@@H](C)N(CCC(F)(F)F)C[C@@H]1C | x | x | x | -15 | x | x | x | x | x
COCC(=O)N1CC(=O)N2[C@H](CO)[C@H](c3ccc(C#CC4CCCCC4)cc3)[C@H]2C1 | x | x | x | -5 | x | x | x | x | x
COc1ccc(C(=O)Nc2nc3cc(OC)c(OC)cc3c(=O)[nH]2)cc1 | -22 | 16 | -2 | x | 19 | -18 | x | x | x
COc1ccc(-n2nc3c(N4CCC(C(=O)NC5CCCCC5)CC4)nnc(C)c3c2C)cc1 | -10 | -7 | 0 | x | 65* | 4 | x | 5 | 60*
Nc1c(N(C(=O)Nc2ccc(Cl)c(Cl)c2)C2CCCC2)c(=O)[nH]c(=O)n1Cc1ccccc1 | -14 | 19 | 1 | x | 40* | -27 | x | 11 | 103*
COc1cccc(/C=N/Nc2cc(-n3nc(C)cc3-c3ccccc3)ncn2)c1O | 61* | 48 | -2 | 15 | 16 | -19 | 91* | x | x
SMILES | TWEAK-Fn14 inh | CF NFkB inh | hiPSC survival | LGR2 antag | HIF-2a inh | KKLEB cytotox | Mdm2-MdmX confirm | HIF-2a inh conf | HIF-1a cs
COc1ccc(Oc2c(Cl)cnn(-c3ccc(Cl)c(Cl)c3)c2=O)cc1 | 2 | -20 | -6 | x | 84* | 3 | x | 8 | 104*
S=C(NCCSCc1ccc(Cl)cc1Cl)Nc1ccccc1 | 17 | 3 | -3 | x | 16 | -10 | x | x | x
Cc1ccc(C)c(-n2nnnc2Sc2nnnn2-c2ccccc2)c1 | 101* | 92* | -2 | x | 29 | -68* | 103* | x | x
Cc1noc(C)c1NC(=O)Nc1ccc2c(c1)CC(=O)N([C@@H](C)CO)C[C@@H](C)[C@H](CN(C)CC1CC1)O2 | x | x | x | -14 | x | x | x | x | x
Cc1ccc(C(=O)O/N=C(\N)c2ccccn2)cc1 | 103* | 9 | 0 | 101* | 62* | -22 | 49* | x | x
Cn1ccnc1C(=O)c1cc(SCC(=O)NC2CC2)nc2ccccc12 | 10 | -14 | 1 | 0 | 4 | 10 | x | x | x
CCc1cc(SC#N)cc(C)c1N | 35 | -29 | 0 | -10 | 63* | -7 | x | -14 | -26
Oc1ccccc1N=Nc1nc(-c2ccccc2)c(-c2ccccc2)[nH]1 | 33 | 81* | -6 | 42 | 17 | 2 | 87* | x | x
Cn1nnnc1Sc1ncnc2scc(-c3ccc(Cl)cc3)c12 | 75* | 30 | -3 | 57* | 86* | -43 | 103* | 99* | 102*
CCOC(=O)C(C)(C)N(Cc1ccccc1C)S(=O)(=O)c1ccc(Cl)c([N+](=O)[O-])c1 | 26 | 2 | 1 | 13 | 40* | -1 | x | 21 | 42
Cc1ccc2nc(N(CCCN(C)C)C(=O)c3ccc(S(=O)(=O)N4CCc5ccccc5C4)cc3)sc2c1 | -154 | -91 | -1 | 34 | 88* | -50 | x | 43* | 99*
O=c1cc(-c2ccco2)oc2c1ccc1ccccc12 | -26 | -54 | -3 | x | -10 | -10 | x | x | x
CC(=O)/C=C1/C(=O)Nc2ccccc21 | 9 | -2 | -2 | -22 | 40* | -2 | x | 49* | 5
CNC[C@H](CC1CCCCC1)NC[C@H](CO)NCCc1cccc(C(F)(F)F)c1 | -23 | 31 | -6 | u | 2 | -19 | 103* | x | x
